# Assay outcomes from PubChem BioAssay.
# Sampled rows, rich in hits. Any-hit rate of the full collection: about 7.2%.
# Sm TGR block = blocks Schistosoma mansoni thioredoxin glutathione reductase; purified TGR, DTNB reduction, TNB absorbance 405 nm; Potency, µM (highest dose often 114 µM), inactives show at the top dose activity change, negative = inhibition, usual class: inhibitors; actives 3% (n = 360,000); further: nearly all actives have a fitted effect of over 60% in size
#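 First, TGR (20 nM dispensed) and NADPH were mixed with compound. Second, a 15 min room-temperature incubation followed. Third, further NADPH and then DTNB were added to start the reaction. Finally, TNB absorbance was monitored kinetically.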
# Marburg entry inh = inhibitors of Marburg virus binding or cell entry; Marburg virus pseudotyped entry inhibition, cell reporter; Potency, µM (doses to about 37.8 µM), for the others: top-dose activity change, negative = inhibition, most hits filed as inhibitors; actives 1.8% (n = 300,000); AID 540276; calls by dose curve; tested in HEK293 cells
# FMDV inh = foot and mouth disease virus antiviral activity | actives 1.2% (n = 410,000) | Potency, µM (doses to about 57.9 µM), for the others: at the highest dose activity change, negative = inhibition, hits mostly inhibitors | FMDV antiviral cell-based qHTS; calls by dose curve; tested in HEK293T cells; further: read-out not given here; nearly all actives have a fitted effect of over 45% in size
# Lassa entry inh = inhibitors of Lassa virus binding or cell entry. Lassa virus pseudotype entry inhibition, cell reporter. Potency, µM (series often up to 37.9 µM), without a hit: top-dose activity change, negative = inhibition, most hits filed as inhibitors. actives 1.2% (n = 300,000). AID 540256; calls by dose curve; tested in HEK293 cells; further: nearly all actives have a fitted effect of over 50% in size
# HCV inhibitor = HCV inhibition | Potency, µM (top dose mostly 41.8 µM), for inactives: top-dose activity change, negative = inhibition, usual class: inhibitors | actives 3.4% (n = 340,000) | Huh7.5.1 HCVcc-Cre infection, luciferase reporter, 44 h
#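 Reporter virus HCVcc-Cre (~0.5 moi) infects cells exposed to compound; seeding density 1,000 cells/well with 4 h settling beforehand. Luminescence, 15 sec read, taken 44 h post-infection following a 15 min RT substrate incubation.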
# RE007 growth inh = less growth of the S. pombe RE007 Vpr strain; S. pombe RE007 Vpr strain, BacTiter-Glo ATP luminescence, 24 h; Potency, µM (highest dose often 92.2 µM), for the others: top-dose activity change, negative = less growth, usual class: inhibitors; actives 0.21% (n = 360,000); active means well fitted falling curve with a large enough effect; inconclusive means small, poorly fitted or top-dose-only effect; inactive means no such curve, though single readings can be large or run the other way; further: nearly all actives have a fitted effect of over 50% in size
#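 Fission yeast RE007 carrying one integrated HIV-1 vpr copy, seeded at OD 0.01 in PMG+AL medium with 23 nL pinned compound. Grown 24 h at 30 degrees; viability read by BacTiter-Glo luminescence after 5 min.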
# The depositor's hits bear a star; u = inconclusive; x = no result shown; [ ] = another dose, or the depositor's remark. Unless noted, the call rests on the fitted dose curve; in most records, active means well fitted curve in the direction sought with a large enough effect; inconclusive means small, poorly fitted or top-dose-only effect, or another doubt; inactive means no such curve, though single readings can be large; an effect the other way counts as inactive or inconclusive. On the % scale 0 is the no-effect control and ±100 the full control effect; potency means the concentration at half of the fitted maximal effect.
SMILES,Sm TGR block,Marburg entry inh,FMDV inh,Lassa entry inh,HCV inhibitor,RE007 growth inh
COC(=O)C1=C(C)N(Cc2ccco2)C(=O)N[C@@H]1c1cccc(C(F)(F)F)c1,28µM*,5%,x,-22%,1%[8.37 µM],x
COc1ccc(-c2nc(CSCC(=O)NC3CCCc4ccccc43)c(C)o2)cc1OC (stereo unspecified),0%,u,u,-28%,u,-10%
CCN(CC)S(=O)(=O)c1ccc(C(=O)NCc2cccs2)cc1,-1%,10%,1%,2.9µM*,-10%,7%
Cc1cc2c(cc1C)C(c1ccccc1OC(C)C)CC(=O)N2 (stereo unspecified),-3%,1µM*,-13%,u,8.9µM*,0%
O=[N+]([O-])c1ccc(Cl)c(S(=O)(=O)/N=C(/Nc2cccnc2)c2ccccc2)c1,x,-1%,-1%,-2%,-4%,1%
CCCc1nc(N)sc1C(=O)OCC,6%,-2%,-16%,-1%,0%,0%
CC(=O)Nc1cccc(C2=CC(c3ccco3)n3ncnc3N2)c1 (stereo unspecified),13µM*,x,x,x,x,x
CCOC(=O)c1cc(CC)sc1NC(=O)Cc1ccsc1,2%,-21%,-23%,-8%,5.6µM*,0%
CCS(=O)(=O)Nc1cc(C(=O)N[C@H]2CCCCNC2=O)c2c(c1)nc(-c1ccccc1)n2C,x,x,-18%,x,x,x
Cc1cc(C)n(-c2nc(Nc3ccccc3C)nc(-n3nc(C)cc3C)n2)n1,-14%,2%,x,x,x,x
Cc1ccsc1C(=O)NCC(c1cccs1)N1CCOCC1 (stereo unspecified),x,x,-23%,x,x,3%
CCOC(=O)c1c(C)[nH]c(C=O)c1Cc1cccc(Cl)c1,-4%,u,0%,6.3µM*,20%,19%
CN(C)S(=O)(=O)c1cccc(NC(=S)N/N=C/c2ccc(O)c(O)c2O)c1,10µM*,-27%[46.1 µM],0%,-16%,-23%,-12%
CCOC(=O)C(N)CSC1CC(=O)N(c2ccc(OCC)cc2)C1=O (stereo unspecified),45µM*,x,-11%,x,-5%,u
COc1cc(NC(=O)CC2C(=O)N(c3ccccc3)C(=O)N2Cc2ccc(F)cc2)cc(OC)c1 (stereo unspecified),-12%,x,-17%,-14%[46.1 µM],x,x
CCCc1c(-c2cccc(F)c2)ncn1CCc1ccccc1OC,x,x,u,x,x,-22%
Cc1ccccc1Nc1c(C)c(C)nc2ncnn12,-5%,u,u,-27%,11µM*,8%
O=C(O)CSCC(=O)Nc1ccc(C2CCCCC2)cc1,1%,u,1.1µM*,u,15%,8%
Cc1ccn2c(CC(C)(C)C)c(-c3ccc(F)cc3)nc2c1,x,x,27%,x,x,-12%
CCCCCc1ccc(S(=O)(=O)NCCc2ccncc2)cc1,0%,-20%,29%,2%,10µM*,-8%
COc1c(OC(C)=O)ccc(/C=C/c2ccc3cccc(OC)c3n2)c1[N+](=O)[O-],-9%,u,7%,-18%,u,15%
COC(=O)c1ccc(CSc2nc(C)nc3sc(C)c(C)c23)o1,100µM*,3%,-16%,1%,-3%,6%
COC(=O)c1ccc(C2NC(=S)N(c3ccccc3)C(C)=C2C(=O)Nc2ccccc2OC)cc1 (stereo unspecified),-2%,u,1%,6.5µM*,u,-6%
COc1ccc(CNC(=O)CN(c2ccc(C(C)C)cc2)S(=O)(=O)c2c(C)noc2C)cc1,-2%,x,-14%,x,10µM*,-6%
Cc1cccc2sc(N(Cc3cccnc3)C(=O)CCOc3ccccc3)nc12,3.5µM*,x,-16%,-8%[46.1 µM],x,x
SMILES,Sm TGR block,Marburg entry inh,FMDV inh,Lassa entry inh,HCV inhibitor,RE007 growth inh
CCC1CCCCN1C(=O)COC(=O)COc1ccc(Br)cc1 (stereo unspecified),x,x,-11%,x,11%,12%
COc1ccc(CCNC(=O)c2c(O)nc3c(C)cccn3c2=O)cc1OC,8%,0%[46.1 µM],-23%,x,x,x
Oc1ccc(CN2CCCc3ccccc32)c2cccnc12,0.1µM*,u,-3%,4.5µM*,10µM*,22%
N#Cc1sc2nc(C3CC3)cc(-c3ccccc3)c2c1N,9%,-20%,0%,-23%,u,-4%
C(=N\Nc1nncc2ccccc12)/c1ccccc1,6%,12%,36%,u,14%,-25%
CN(C)c1ccc(/C=N/NC(=O)C[n+]2ccccc2)cc1,x,0%[46.1 µM],2.8µM*,-1%[46.1 µM],9%,14%
CC12CCC(=O)N1C(C(=O)Nc1nc(-c3ccccc3Cl)cs1)CS2 (stereo unspecified),-6%,u,-11%,-19%,10µM*,1%
Cc1ccc(S(=O)(=O)N(Cc2ccccc2)c2ccccc2C(=O)NCc2ccco2)cc1,u,u,x,u,u,15%
C=CCO[C@@H]1C=C[C@@H](c2ccccc2)O[C@@H]1COC,x,18%[14.2 µM],x,x,x,x
Cc1cc(C)n(-c2nc(NCCO)c3c4c(sc3n2)CCCC4)n1,3%,u,-9%,u,7.1µM*,-4%
CCCn1nc(NC(=O)CC(C)C)c2cc3cccc(C)c3nc21,4%,-1%[46.1 µM],13%,3%,-6%,4%
COc1ccc(C2=CC(=O)C=CC2=O)cc1,0.89µM*,x,x,x,x,x
O=C(Cn1c(SCC(=O)Nc2ccc(F)cc2)nc2ccccc21)NCc1ccc(Cl)cc1,7%,x,-25%,u,x,x
CCC(=O)NCCC1CCc2ccc3c(c21)CCO3 (stereo unspecified),x,x,-2%,x,x,x
Oc1ccc(COC2CCN(Cc3ccccc3)C2)c2cccnc12 (stereo unspecified),45µM*,x,x,x,x,x
CC(=O)O[C@@]12CO[C@@H]1C[C@@H](O)[C@@]1(C)C(=O)[C@H](O)C3=C(C)[C@@H](OC(=O)[C@H](O)[C@@H](NC(=O)c4ccccc4)c4ccccc4)C[C@@](O)([C@@H](OC(=O)c4ccccc4)C12)C3(C)C (stereo partly specified),-13%,x,-23%,x,0.32µM*,-14%
O=C(COc1ccccc1[N+](=O)[O-])Nc1ccc2oc(=O)ccc2c1,-23%,x,-3%,x,12%,5%
NC(=O)c1cccc2cc3ccccc3cc12,12%,-13%[46.1 µM],14%,u,11µM*,-9%
COc1cc(-c2ccccc2)nc(N)n1,-2%,u,77%,12µM*,3%,-11%
O=C(/C=C/c1ccc(Br)o1)NCCCN1CCOCC1,4.5µM*,x,16%,x,22%,-10%
NC(=O)CCCn1c(C(=O)c2cc(Cl)c(N)c(Cl)c2)c2ccc(C(F)(F)F)cc2[n+]1[O-],u,x,-13%,x,-13%,-1%
